Test [1] in a line: HEK-293 Cancer Cell Toxicity qHTS against the NCATS CANVASS Library (AID 1347355). Further: nearly all actives have a fitted effect of over 65% in size. Further: potency means the concentration at half of the fitted maximal effect. On outcome: series mostly up to about 46 µM. In a few lines:
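First, 1000 cells go into each well and rest for 4 hours. Next, an 11-point dilution range is pinned in. Plates then incubate 72 hours before CellTiter-Glo addition and luminescence reading.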
(In general: Quantitative high-throughput screening tests each substance at several concentrations.)

Test [2] is described as follows: qHTS assay for small molecule disruptors of mitochondrial membrane potential screened against the NCATS CANVASS Library (AID 1347389). Further: nearly all actives have a fitted effect of over 60% in size. Further: potency means the concentration at half of the fitted maximal effect. In a few lines: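 Mitochondrial depolarization in HepG2 cells is scored as a falling aggregate-to-monomer fluorescence ratio after 1 hr compound exposure and 30 min staining with Mito-MPS dye at 37C, each compound tested as an 11-point titration.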

Test [3] can be described thus: Secretion counterscreen for inhibitors of the SERCaMP assay screened against the NCATS CANVASS Library (AID 1347390).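 Further: light from luciferase secreted into medium read as a measure of general secretion.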 Further: potency means the concentration at half of the fitted maximal effect. In a few lines: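 Counterscreen identifying compounds that disrupt secretion, using SH-SY5Y cells with a constitutively secreted Gaussia luciferase reporter. A 20 h compound exposure (top 77 uM) precedes luminescent detection with coelenterazine.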
For orientation: Counterscreens check selectivity or assay interference.

The nature of test [4]: Vero-766 cells viability qHTS against the NCATS CANVASS Library: Counterscreen for Zika virus inhibition assay (AID 1347394). Further: nearly all actives have a fitted effect of over 60% in size. Further: potency means the concentration at half of the fitted maximal effect. In a few lines:
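This cytotoxicity counterscreen uses African green monkey Vero 766 cells in the absence of Zika virus. Compounds are incubated with cells for 72 h, and ATP-based luminescence reports viability.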

The nature of test [5]: HEK293 18hr Apoptosis Induction qHTS against the NCATS CANVASS Library (AID 1347357). In a few lines:
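Luminescent caspase-3/7 signal is measured in HEK293 cells exposed for 18 hours to an 11-point concentration series; doxorubicin serves as the plate control.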

Test [6] can be described thus: DH5-alpha competent E. coli microbial cell viability qHTS against the NCATS CANVASS Library (AID 1347377). The following applies: outcome: dose series up to 46.1 µM unless noted. The essentials:
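Bacteria were dispensed at 0.2 OD, then compounds were pin-transferred. Plates were incubated overnight at 37C, after which BacTiter-Glo was added and luminescence measured 20 min later.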

Test [7] in a line: qHTS for activators of dead-cell proteases activity screened against the NCATS CANVASS Library (AID 1347392).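 Further: luminescence from protease leaking out of membrane-damaged cells cleaving impermeant substrate; rising signal means more cytotoxicity.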 The essentials:
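Cytotoxicity in HepG2 cells was assessed by released protease cleaving AAF-aminoluciferin, with luminescence as signal. Exposure lasted 5 h at 37C across an 11-point series.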

A short description of test [8]: ZIKV-mCherry secondary qHTS for Zika virus inhibitors (AID 1347158). Further: top concentration of the series differs between compounds. In a few lines:
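Compounds were tested in Vero monkey kidney cells infected with recombinant mCherry-expressing Zika virus at MOI 1 for 48-72 h at 37 °C. Fixed cells were nuclear-stained and imaged, and infection rate was taken as the fraction of mCherry-positive cells.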

The subject of test [9] is Zika virus NS2B-NS3 protease (linked construct). The test can be described thus: 384 well plate NINDS Rhodamine confirmatory qHTS for Zika virus inhibitors (AID 1347164). Further: potency means the concentration at half of the fitted maximal effect; nearly all actives have a fitted effect of over 65% in size. In a few lines: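 Compounds are incubated about 15 minutes with linked protease (5, 30 or 60 nM final). Rhodamine 110-tagged Ac-LKRR substrate (10 microM final) is added and fluorescence measured after 25 minutes.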

The nature of test [10]: SW1088 Cancer Cell Toxicity qHTS against the NCATS CANVASS Library (AID 1347350). Further: nearly all actives have a fitted effect of over 75% in size. Further: potency means the concentration at half of the fitted maximal effect. In a few lines:
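Cells were seeded at 1000 per well, allowed 4 h at 37 degrees C/5% CO2, then pin-treated with an 11-point compound series. After 72 h, viability was read as CellTiter-Glo luminescence following 15min at room temperature.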

Test [11] in a line: qHTS for Activators of p53 Stress Response Pathway screened against the NCATS CANVASS Library (AID 1347388). In a few lines:
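p53RE-bla HCT-116 cells (4000/well) were plated 5 h at 37C, exposed to compounds for 16 h at 37C over an 11-point concentration series, then loaded with CCF4 for 2 h at room temperature; 460/530 nm emission ratio read.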

Test [12] in a line: qHTS for inhibitors of ER calcium dysfunction: SERCaMP assay screened against the NCATS CANVASS Library (AID 1347393). Further: nearly all actives have a fitted effect of over 40% in size. Further: potency means the concentration at half of the fitted maximal effect. In a few lines:
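qHTS in SH-SY5Y reporter cells: 16 h compound pretreatment, 4 h thapsigargin, then secreted Gaussia luciferase measured by luminescence.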

Records with an inconclusive call do not appear. A number with no mark means an inactive call. Activity calls are given as the source filed them. The call rests on the fitted dose curve; in most records, active means well fitted curve in the direction sought with a large enough effect; inconclusive means small, poorly fitted or top-dose-only effect, or another doubt; inactive means no such curve, though single readings can be large; an effect the other way counts as inactive or inconclusive.

With `C=C[C@@]1(C)CC[C@@H]([C@H](C)C(=O)/C=C/C(C)C)O1`, the Potency result in [1], in test [2], in test [3] and in test [4] was “inactive” each time.
On to `Cc1cc(O)cc2oc(C[C@H](C)O)cc(=O)c12`, for which the Potency entry in [5], in test [2], in test [3] and in [7] was “inactive” in each case. Moreover, in test [6], the call was inactive.
`C=C1C[C@@]23C=CC(=O)[C@@](C)(CCCC(C)C(=O)O)[C@@H]2C[C@@H]1CC3` (some centres not stated): the Potency entry in [1], in test [3] and in test [4] was “inactive” throughout. In addition, in test [6], the compound was classed as inactive.
In the case of `CCOc1ccc(S(=O)(=O)Nc2cc3c(C(=O)OCc4ccccc4)c(C)oc3c3ccccc23)cc1`, in test [8], the Potency entry was “inactive”. Also, in [9], the Potency was 316 µM (active).
On to `O=c1cc(-c2ccc(O)cc2)oc2c([C@@H]3OC(CO)[C@H](O)[C@@H](O)[C@H]3O)c(O)cc(O)c12` (some centres not stated), for which the Potency entry in test [10], in test [11], in test [7], in test [12] and in [4] was “inactive” throughout. Besides, in test [6], the compound was classed as inactive.
For `C=C1/C=C\C(CCC)=C\c2csc(n2)C(C)NC(=O)C[C@@]2(CC(=O)O)CCC(=C)[C@H](C1)S2` (some centres not stated), the Potency entry in [10], in [1], in test [11], in test [2], in [3] and in test [7] was “inactive” throughout. The Potency result in test [12] was “inactive”.
Consider `Oc1ccc(C2c3c(O)cc(O)cc3[C@@H]3C(c4ccc(O)cc4)c4c(O)cc(O)cc4[C@H]23)cc1` (some centres not stated), for which the Potency result in test [1], in [3] and in test [7] was “inactive” throughout.
Turning to `CS/C=C/C(N)=O`, the Potency entry in test [10], in test [1], in [5], in test [2], in test [7] and in [12] was “inactive” each time. Moreover, the compound was called inactive in [6].
For the compound `COc1cc(O)c2c3c(c(O)cc(C)c13)C(=O)OC2`, the Potency entry in test [10], in [1], in [3] and in test [7] was “inactive” throughout. Also, the compound was called inactive in [6].
Consider `O=C(NCc1ccccc1Cl)c1ccc2c(O)c(S(=O)(=O)c3ccccc3)c(=O)[nH]c2c1`, for which the Potency entry in [8] is “inactive”. For the same compound, in test [9], the Potency is 50.1 µM (active).
Regarding `CCCCCCCCC[C@@H]1C[C@@H]2CC[C@H]3[C@@H](C(=O)OCCCCN=C(N)N)[C@@H](C)N=C(N1)N23`, the Potency entry in test [11], in [2], in test [3], in test [7], in test [12] and in [4] was “inactive” in each case.
Regarding `C1=C2CCCN[C@@H]2[C@@H]2CCN3CCCC[C@@H]3[C@H](C1)C2`, the Potency result in test [10], in test [5], in test [2], in test [3], in test [7] and in test [12] was “inactive” throughout. For the same compound, in test [6], the result was inactive.
Consider `CO[C@H]1/C=C/CC[C@@H](S[C@@H]2O[C@H](CO)[C@@H](O)[C@H](O)[C@H]2O)CC(=O)O[C@@H](/C(C)=C/[C@H](C)C(=O)CCCC2CC(=O)NC(=O)C2)[C@@H](C)[C@@H]1O`, for which the Potency result in test [5], in test [11] and in test [12] was “inactive” each time. Moreover, the result in test [6] was inactive. In addition, the Potency in [3] is 7.67 µM (active).
Take `C=C1C(=O)C[C@H]2C[C@@H]1[C@]2(C)CCC=C(C)C`: the Potency result in test [10], in [5] and in test [11] was “inactive” throughout. Further, the result in test [6] was inactive. Also, the Potency in test [12] was 19.3 µM (active).
Consider `COc1ccc2cc(NC(=O)C3=NO[C@H]4[C@H](O)C=C[C@@H](Cl)[C@@]4(O)C3)c(=O)oc2c1OC`, for which the Potency entry in test [10], in test [5], in test [2] and in test [4] was “inactive” each time. The call in [6] was inactive. Moreover, the Potency in test [12] is 15.3 µM (active).
In the case of `C=C1C(=O)O[C@H]2C[C@H](C)[C@@H]3CC(=O)C(C)=C3[C@H](O)[C@H]12`, the Potency in [1] was 7.43 µM (active). Also, the Potency result in test [11] was “inactive”.
Regarding `O=C(O)Cc1c[nH]c2ccccc12`, the Potency result in test [10], in test [1], in test [3] and in test [4] was “inactive” in each case.
Consider `C/C1=C/[C@@H](C)[C@H](O)C/C=C/CC/C=C/C(=O)O[C@@H]1[C@H](C)C(=O)/C=C/CC1CC(=O)NC(=O)C1`, for which the Potency in test [1] is 7.43 µM (active). Besides, the compound was classed as inactive in [6]. For the same compound, the Potency entry in [7] was “inactive”.
Take `C=C1C(=O)O[C@H]2[C@H]1CC/C(CO)=C\CC[C@@]1(C)O[C@@H]21`: the Potency is 5.9 µM (active) in [1], 34.3 µM (active) in test [3] and 4.31 µM (active) in test [12]. Moreover, in test [6], the compound was called inactive. Also, in test [4], the Potency result was “inactive”.
For `CC(C)=CCC/C(C)=C/Cc1c(O)c(CC=C(C)C)c(O)c2c(=O)c3cc(O)ccc3oc12`, the Potency in test [10] was 9.43 µM (active); in test [2], 1.86 µM (active); in test [4], 26.3 µM (active). Besides, in test [6], the outcome was inactive.

These data come from PubChem BioAssay (NCATS).
